# Results as given in PubChem BioAssay AID2517 (National Center for Advancing Translational Sciences (NCATS), 2010).
# Where “and” joins values, the source holds several entries; their conditions need not be identical. Identical values can stand only once. The campaign covered roughly 350,000 compounds. About 1,200 (0.34%) were called active. Not shown: some 3% with an inconclusive outcome. Calls follow the shape of the dose curve; as a rule, active = well fitted inhibition curve with a large enough effect; inconclusive = small, poorly fitted or top-dose-only effect; inactive = no such curve, though single readings can be large or run the other way. For the sample, actives were picked, then their nearest neighbours and some compounds at random. More than one record can exist for a structure, and the calls need not agree.
# Target: DNA repair nuclease/redox regulator APEX1 (Homo sapiens) (UniProt P27695)
# Sequence (P27695 whole entry, looked up): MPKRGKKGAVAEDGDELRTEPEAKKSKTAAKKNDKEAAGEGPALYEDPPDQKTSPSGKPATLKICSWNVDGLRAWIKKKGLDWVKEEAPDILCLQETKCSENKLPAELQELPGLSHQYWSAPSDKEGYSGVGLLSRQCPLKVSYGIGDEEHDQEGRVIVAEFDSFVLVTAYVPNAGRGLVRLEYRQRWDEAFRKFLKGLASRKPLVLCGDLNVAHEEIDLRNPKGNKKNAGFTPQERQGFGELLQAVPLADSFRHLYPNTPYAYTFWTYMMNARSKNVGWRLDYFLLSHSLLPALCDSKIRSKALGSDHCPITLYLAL
# Assay: qHTS Assay for Inhibitors of the Human Apurinic/apyrimidinic Endonuclease 1 (APE1); also: nearly all actives have a fitted effect of over 55% in size;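 as to activity change, negative = inhibition: plate controls were vehicle for no effect and reference inhibitor for full effect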
# Details: recombinant APE1, TAMRA/BHQ-2 abasic DNA cleavage fluorescence; activity change, negative = inhibition: at 65.8 µM (top of the series)
# Text: The apurinic/apyrimidinic endonuclease APE1 is the primary mammalian enzyme responsible for the removal of abasic (or AP) sites in DNA and functions centrally in the base excision DNA repair (BER) pathway. […] Thus, targeting APE1 could improve the efficacy of current treatment paradigms by promoting selective sensitization or protection of diseased and normal cells, respectively.
# Inhibition of APE1 activity was screened by utilizing double-stranded short substrate containing tetrahydrofuran (THF) abasic site labeled with rhodamine-type fluorophore (TAMRA) at the 5'-end and with non-fluorescent Black Hole Quencher-2 (BHQ-2) at the opposing 3'-end. An increase in the fluorescence intensity due to incision of the abasic site by APE1 was used to measure the enzyme activity.
# NIH Chemical Genomics Center [NCGC]
# NIH Molecular Libraries Probe Centers Network [MLPCN]
# Assay Provider: David M. Wilson, III, National Institute on Aging, NIH
# Three uL of enzyme solution (0.75 nM APE1 final concentration) was dispensed to 1536-well Greiner black solid bottom plates. […] The plates were incubated for 15 min at room temperature, and then 1 uL of substrate solution (50 nM final concentration of TAMRA/BHQ-2) was added to start the reaction. The plates were immediately transferred into ViewLux High-throughput CCD imager (Perkin-Elmer) in order to measure the reaction progress in kinetic mode (three reads every 60 seconds) using 525 nm excitation and 598 nm emission fluorescence protocol. The fluorescence intensity difference between the third and the first time points was used to compute reaction progress. Results were normalized to buffer only columns and NSC13755 positive controls and negative control DMSO treated wells.
# Potency is read from the fitted curve at half-maximal effect.
SMILES,"activity change, negative = inhibition",Potency
CC(=O)OCC(=O)C1CCC2C3CCC4=CC(=O)CC[C@@]4(C)C3CC[C@]12C (some centres undefined),1.89% (inactive),–
CCCN1[C@H](C(=O)OC)C[C@@]2(O)[C@@H](O)[C@@H](O)[C@@H](O)C[C@@H]12,14.8% (inactive),–
COc1ccc(-c2oc3cc(OC)ccc3c2C(=O)c2ccc(C#N)cc2)cc1,-7.81% (inactive),–
Cc1nccn1CC(=O)N/N=C/c1ccc(O)c(O)c1,–,25.1 µM (active)
Cn1c(SCC(=O)N/N=C/c2ccc(O)c(O)c2)nc2ccccc21,-9.26% (inactive),–
CC(C)C(N)C(=O)OCCOCn1cnc2c(=O)[nH]c(N)nc21 (centres undefined),3.96% (inactive),–
CCOc1cc(/C=N/NC(=O)CN2CCCCC2)ccc1O,32% (inactive),–
COC(=O)C1=C(C)N(Cc2ccccc2)C2=C3C(=O)N(c4ccccc4)C(=O)C3[C@@](O)(C(=O)OC)C(=O)N2C1c1ccccc1 (some centres undefined),-8.1% [at 12.4 µM] (inactive) and -10.6% [at 12.4 µM] (inactive),–
C#CCOCCOCCOCCNc1nc(N2CCN(C(=O)[C@H](Cc3ccc(O)cc3)n3cc(C(N)CC(C)C)nn3)CC2)nc(N2CCN(C(=O)[C@H](CCC(=O)O)n3cc(C(N)[C@H](C)CC)nn3)CC2)n1 (some centres undefined),-11.9% (inactive),–
C=CC(COCc1ccccc1)N(Cc1ccccc1)S(=O)(=O)c1ccccc1Br (centres undefined),–,inactive
Cc1ccc(CCC(=O)Nc2ncc(Cc3cc(Cl)ccc3Cl)s2)o1,-4.89% (inactive),–
COC(=O)[C@@]1(Cc2ccc(F)cc2)[C@@H]2[C@@H](CC(=O)[C@H]2CC(=O)C(=O)N2CCCC2)CN1C(=O)c1ccccc1,-5.41% (inactive),–
CC(=O)OCC1OC(C#CCCCc2ccccc2)C=CC1OC(C)=O (centres undefined),10.7% [at 12.4 µM] (inactive) and -3.91% [at 12.4 µM] (inactive),–
CN1CCCC1CCO[C@@](C)(c1ccccc1)c1ccc(Cl)cc1 (some centres undefined),0.95% (inactive),–
CC(C)CN1CCc2nc(-c3ccccc3)c3c(c2C1)COC(C)C3 (centres undefined),8.68% [at 12.4 µM] (inactive),–
Nc1ncn(C2OC(CO)C(O)C2O)c(=O)n1 (centres undefined),-0.222% (inactive),–
C#CCC(C(=O)OC)(C(=O)OC)C(C[N+](=O)[O-])c1ccccc1 (centres undefined),1.76% [at 12.4 µM] (inactive),–
C#CCOCCOCCOCCNc1nc(N2CCN(C(=O)[C@H](CCCCN)n3cc([C@@H](N)C(C)CC)nn3)CC2)nc(N2CCN(C(=O)[C@H](Cc3ccc(O)cc3)n3cc([C@@H](N)C(C)CC)nn3)CC2)n1 (some centres undefined),24.6% (inactive),–
Cc1ccccc1NC(=O)CN1C(=O)N/C(=C\c2cccn2-c2cccc(C(=O)O)c2)C1=O,–,3.16 µM (active)
O=C1N/C(=C/c2cccn2-c2ccccc2)C(=O)N1c1cccc(Cl)c1,6.35% (inactive),–

SMILES,"activity change, negative = inhibition",Potency
Cc1ccc(-c2nn(CC(C)(C)C)c3ncnc(N)c23)cc1,-2.29% (inactive),–
C[C@@H]1O[C@@H](OC[C@H]2O[C@@H](Oc3cc(O)c4c(c3)O[C@H](c3ccc(O)c(O)c3)CC4=O)[C@H](O)[C@@H](O)[C@@H]2O)[C@H](O)[C@H](O)[C@H]1O,-10.7% (inactive),–
O=c1ccc2c(-c3ccccc3S(=O)(=O)O)c3ccc(O)c(O)c3oc-2c1O,–,0.0947 µM (active)
CCC[C@@H]1C[C@@]1(CCC)C(NS(=O)(=O)c1cccc2cccnc12)c1ccc(Cl)cc1 (some centres undefined),14.7% (inactive),–
COC(=O)[C@@]1(Cc2ccccc2)[C@H]2c3cc(C(=O)N(C)C)n(CCSCCO)c3C[C@H]2CN1C(=O)c1ccccc1,-0.311% (inactive),–
COc1c(O)c2c(=O)cc(OC)c3c4c(OC)cc(=O)c5c(O)c(OC)c6c(c(c1C[C@@](C)(O)[C@H]6C(C)=O)c23)c54,-10.2% (inactive),–
N#Cc1cccc(-c2ccc3ncnc(NCc4cccs4)c3c2)c1,0.81% (inactive),–
CC1=C2[C@@H](O)[C@H]([C@@H](C)C(=O)NCCC(C)C)CC[C@@]2(C)C=CC1=O,-2.86% (inactive),–
C#CCOCCOCCOCCNc1nc(N2CCN(C(=O)C(Cc3ccc(O)cc3)n3cc(C(N)CC(C)C)nn3)CC2)nc(N2CCN(C(=O)C(Cc3ccc(O)cc3)n3cc(C(N)C(C)CC)nn3)CC2)n1 (centres undefined),–,31.6 µM (active)
COC(=O)C1=C(C(=O)OC)[C@@H]2N(C)c3ccccc3[C@@]23C[C@@H](C(=O)OC)N(S(=O)(=O)c2cccs2)C3=N1,-14.4% [at 12.4 µM] (inactive),–
O=C(c1cccc(F)c1)N1CCC2(CCCN(Cc3ccncc3)C2)CC1,-0.987% (inactive),–
Cc1ccc(Cc2cnc(N)s2)o1,–,28.2 µM (active)
C=CCCN(Cc1ccccc1)S(=O)(=O)c1ccccc1Br,–,inactive and 199 nM (active)
C=CCOC(=O)NC(c1ccc(F)c(F)c1)C(C(=O)COC)C(=O)OC (centres undefined),–,inactive
CN1[C@H]2CC(OC(=O)[C@@H](CO)c3ccccc3)C[C@H]1[C@H]1O[C@H]12 (some centres undefined),-4.8% [at 21 µM] (inactive),–
COC(=O)[C@@]1(Cc2ccccc2)[C@H]2c3cc(C(=O)N4CCCC4)n(Cc4ccc(C)o4)c3C[C@H]2CN1C(=O)c1ccccc1,-5.54% (inactive),–
Cc1ccccc1NC(=O)CSC(=O)c1ccccc1,8.15% (inactive),–
Nc1ccc2nc3c(=O)[nH]c(=S)[nH]c3nc2c1,–,0.501 µM (active)
C=CCCN(C(Cc1ccccc1)C(=O)OC)S(=O)(=O)c1cc(Br)ccc1Br (centres undefined),-1.9% (inactive),–
